Measured values published in ChEMBL document CHEMBL3988442, “University of Dundee, Small-Polar-MMV Screening Library” (2021).
Among all 48,000 compounds or so, about 13,000 (27%) showed an effect of 50% or more. Some of the results follow.

What follows are molecules tested on Wolbachia pipientis (assay: Anti-Wolbachia Cell-Based Screen). Conditions: 5 µM.
Assay type: functional
Parameters: scale not given: in the data most compounds retested in dose-response had high values

| SMILES | Percent Effect [%] |
| --- | --- |
| CC(NC(=O)Cn1cccn1)c1ccc2c(c1)OCCO2 (configuration not stated) | 96.81 |
| Cn1ncc(N2CCOC(CCNC(=O)CO)C2)cc1=O (configuration not stated) | 110.6 |
| CCn1ncc(S(=O)(=O)N2CCCC3(CC=CNC3=O)C2)c1C (configuration not stated) | 120.2 |
| CCc1noc(C)c1C(=O)N(C)Cc1ncc(C)c(OC)c1C | -4.169 |
| COc1nccnc1N1CCN(Cc2cccc(F)c2)C(=O)C1 | -1.411 |
| CS(=O)(=O)N1CC[C@H]2OCC[C@@]2(C(=O)NCc2ccccn2)C1.O=C(O)C(F)(F)F | 125.2 |
| NCCC(=O)N1CCC2(CC1)CN(C(=O)c1ccc(Cl)cc1)CCO2 | 94.29 |
| C1CCC(c2nnc3sc(C4CCOC4)nn23)C1 (configuration not stated) | 100.6 |
| CCN(Cc1nc(-c2ccco2)no1)Cc1cccc2c1OCO2 | -4.038 |
| Cc1noc(C)c1C1CCCN1C(=O)CN1C(=O)OC(C)(C)C1=O (configuration not stated) | 87.43 |
| O=C(CN1CCOCC1)N1CCN(C2CCc3ccc(F)cc32)CC1 (configuration not stated) | -10.71 |
| Cc1ccc(CNCc2ccc(N3CCC(CO)CC3)nc2)c(C)c1.Cl | 6.349 |
| O=C1N(Cc2ccccc2)C[C@H]2CN(Cc3ccccc3Cl)CCN12 | -1.651 |
| Cc1cccc(CNC[C@H]2Cn3ccnc3CO2)n1 | -11.54 |
| COC(=O)NCCCC(=O)NCC1(c2cccc(Cl)c2)CC1 | -5.013 |
| CC(C)(C)OC(=O)N[C@H]1CCN(C(=O)c2cc(Cl)c[nH]2)C1 | -15.92 |
| COCCO[C@H]1CCN(c2ccc(C)nn2)[C@H]1Cc1cccnc1.O=C(O)C(F)(F)F.O=C(O)C(F)(F)F | 97.63 |
| O=C(NC1CC1)[C@H]1CC[C@@H]2[C@@H](CCN2Cc2ccsc2)O1 | -0.273 |
| Cc1ccc(CN2C[C@@H](C(=O)O)[C@H](c3ccccn3)C2)o1 | 12.21 |
| O=C(NCCCn1cccn1)C1COCC(=O)N1Cc1ccccc1 (configuration not stated) | -30.45 |
| CN(C)C(=O)N1Cc2ccccc2C2(CCNCC2)C1.Cl | -11 |
| c1ccc(CCCN2CCCC(Nc3cnc4ccccc4n3)C2)cc1 (configuration not stated) | 45.74 |
| COc1ccc(-c2noc(Cn3cc(C)cn3)n2)c(OC)c1OC | -1.893 |
| CC(O)CN1CCC(=O)N(Cc2ccccc2)Cc2ccccc21 (configuration not stated) | 125.3 |
| Cc1cccc2nc(CN3CCCC(Cn4ccnn4)C3)cc(=O)n12 (configuration not stated) | -2.392 |

| SMILES | Percent Effect [%] |
| --- | --- |
| CCn1/c(=N/C(=O)CSCC(=O)Nc2nccs2)sc2ccccc21 | 6.405 |
| CNc1cc(C)nc(N2C[C@@H](C(=O)O)[C@H](C3CC3)C2)n1 | 7.259 |
| Cc1ccc(NC(=O)N(C)CC(O)COCCOC(C)C)c(Br)c1 (configuration not stated) | -14.49 |
| COc1c(CNC2(c3ccc(Cl)cc3)CCC2)c(C)nn1C | -12.89 |
| CC(C)Nc1nc2c(c(NC3CC3)n1)CCN(C1CCOCC1)CC2 | -24.37 |
| COCc1cnc2n1CCN(C1CCC1)C2C.O=C(O)C(F)(F)F (configuration not stated) | 11.12 |
| Cn1c(-c2ccccc2Cl)nc2cc(C(=O)NCC3(CO)CC3)cnc21 | 10.87 |
| CC(=O)N1CCc2nc(-c3ccccc3)nc(NC(C)C)c2CC1 | 96.01 |
| CCOc1ccc(NC(=O)c2ccc(C#N)cc2C)cc1CO | -12.77 |
| Cn1cnnc1C1CCCN(C(=O)c2ccc3c(c2)OCCO3)C1 (configuration not stated) | -7.071 |
| OCC1CCCN1c1cc(NCc2ccc(Cl)s2)ncn1 (configuration not stated) | 16.81 |
| O=C(NC1CCCC1)c1nc2c(o1)CN(C(=O)CO)C2 | -3.342 |
| CCOc1ccc(CNCCCn2ccnc2)cc1Cl.Cl.Cl | 1.454 |
| Cn1cc(CN2C[C@@H]3COC[C@]3(CNC(=O)c3ccco3)C2)cn1.O=C(O)C(F)(F)F | -7.864 |
| COCCN(c1ccncc1)S(=O)(=O)c1cc(C)c(F)cc1F | -2.029 |
| COCc1cn([C@@H]2c3ccccc3C3(CCNCC3)[C@H]2O)nn1 | -6.385 |
| COc1coc(CN2CCCC(CCc3ccccc3C)C2)cc1=O (configuration not stated) | -0.7566 |
| O=C(c1cccnc1)N1CCc2[nH]nc(Nc3ccccc3)c2C1 | 125.3 |
| COCC(=O)N1CCC2(CCN(Cc3ccc(C)cc3)CC2)CC1.O=C(O)C(F)(F)F | -3.723 |
| O=C(NCC1CCCO1)Nc1nnc(C(F)(F)F)s1 (configuration not stated) | 131.1 |
| CCN(C(=O)CN(CC(N)=O)C(C)C)C1=CCCC1 | 4.298 |
| Cc1ccc(CN2C[C@H](N3CCOCC3)[C@@H]3OCCC[C@@H]32)o1.O=C(O)C(F)(F)F.O=C(O)C(F)(F)F | -1.951 |
| O=C(CN1CCCS1(=O)=O)Nc1ccc(OC2CCCC2)cc1 | -0.8772 |
| FC(F)(F)Oc1cccc(CNC[C@H]2Cn3ccnc3CO2)c1 | -15.74 |
| COc1ncnc(N)c1CNCc1ccccc1-n1cccn1 | 108.1 |

| SMILES | Percent Effect [%] |
| --- | --- |
| C1CN(c2nc(C3CC3)ns2)CCO1 | -22.29 |
| CN(C)CCNc1ncccc1CNC(=O)Nc1cc(F)cc(F)c1 | -8.67 |
| Cn1cc(C(=O)N[C@@H]2CN(CC3CCOCC3)[C@@H]3CCCO[C@@H]32)cn1.O=C(O)C(F)(F)F | -2.907 |
| FCCOc1cccc(NCc2c[nH]nc2-c2cccnc2)c1 | -17.01 |
| CCN(Cc1nccs1)Cc1cc(Cl)ccc1OC | -0.3926 |
| CCC(NS(C)(=O)=O)c1ccccc1OC (configuration not stated) | -5.645 |
| CC1CCCN1Cc1cccc(C(=O)Nc2ccc3[nH]c(=O)oc3c2)c1 (configuration not stated) | 1.459 |
| Cc1cc(-c2nn(C)c(Cl)c2CN2CCC3(CC2)[C@H](O)C[C@@H]3O)no1 | 0.9032 |
| CCc1nnc2n1CCN(C(=O)c1cc3cc(C)ccc3[nH]1)C2 | 89.42 |
| O=C(CN1CCN(C(=O)c2cccc(-c3ccoc3)c2)CC1)C1CC1 | -1.743 |
| CCc1nc(CCNC(=O)NC2CCSCC2)cs1 | 5.983 |
| COc1ccccc1C1(NCc2c(C)nc3c(C)cccn23)CCCC1.Cl | 58.58 |
| CN(C(=O)Nc1ccccn1)C1CCCN(c2ccccc2)C1=O (configuration not stated) | -3.011 |
| COCCN1C(=O)CO[C@H]2CN(Cc3cccc(OC)c3F)C[C@@H]21 | 149.6 |
| COCCCC(=O)Nc1cccnc1N1CCCCC1 | 0.2962 |
| Cc1noc(CCNS(=O)(=O)N2CCCC2c2ccco2)n1 (configuration not stated) | -8.363 |
| COc1cccc(-c2nc(CNCCn3cccn3)cs2)c1 | -13.66 |
| CC(C)c1nnc(CN2CCC3(CC2)Nc2ccccc2NC3=O)o1 | 8.635 |
| Cc1cncc(C2CCCN(C(=O)c3scnc3C)C2)n1 (configuration not stated) | -6.162 |
| NC(=O)C(CNC(=O)CCc1ccccc1)Cc1ccc(F)cc1 (configuration not stated) | 119.3 |
| O=C1NCCN1C1CCN(Cc2nc(-c3ccc(F)cc3)no2)CC1 | 108.3 |
| Cc1nc(C2CCCN2Cc2nnc(C3CC3)o2)no1 (configuration not stated) | 5.301 |
| CN(C(=O)CCc1ccsc1)S(C)(=O)=O | -3.197 |
| Cc1nc(CCC(=O)N2Cc3cnc(-c4ccccc4)nc3C2)n[nH]1 | -6.082 |
| CSC1(CNC(=O)N(C)Cc2ccc(C)s2)CCOCC1 | -11.34 |

| SMILES | Percent Effect [%] |
| --- | --- |
| O=C(CCc1ccccc1F)NS(=O)(=O)c1ccc2c(c1)OCCCO2 | 3.529 |
| O=S(=O)(CC1CCCCC1)NCc1ccnc(O)c1 | -10.25 |
| CCC[C@@H]1CN(C(=O)Cc2sc(C)nc2C)C[C@H]1C(=O)O | 9.333 |
| COCCNc1nc(C)nc2c1CCN(C[C@H]1CC[C@@H](N)CC1)CC2 | 85.9 |
| N#Cc1cc(NC(=O)c2ccncc2)ccc1N1CCC(O)CC1 | -6.115 |
| CC(=O)N1CCC2(CC1)C(=O)N(C)c1c(F)cccc12 | 2.868 |
| CCOCC(=O)N1CCOCC2(CCN(c3ncccn3)C2)C1.O=C(O)C(F)(F)F (configuration not stated) | 115.1 |
| c1cc(-c2c[nH]c([C@@H]3COCCN3C3CCOCC3)n2)ccn1 | -2.86 |
| Cc1ccc(NCc2cn3c(n2)CN(Cc2ccc(C)o2)CC3)nn1.O=C(O)C(F)(F)F.O=C(O)C(F)(F)F | -14.5 |
| O=C(C1CCOCC1)N1CC[C@H]2[C@H]1CCN2c1nncs1.O=C(O)C(F)(F)F | 9.105 |
| CCn1c(CN2CCCC2)nnc1C1CCN(S(=O)(=O)CC)CC1 | 6.34 |
| CN(Cc1ccc(C(=O)O)cc1)C(=O)c1sccc1OC(F)F | 7.137 |
| Cc1cc(-c2nc(-c3ccccn3)nn2C2CCN(C)CC2)nc(C)n1 | -5.062 |
| Cc1nc(-c2ccccc2C)n(CC(=O)NC2CCCC2)n1 | 83.22 |
| CC[C@H](C)Nc1nccc(-c2cnc3sccn3c2=O)n1 | 96.29 |
| Cc1cc(Nc2ccccn2)nc(C2CCCN(CCO)C2)n1.O=CO (configuration not stated) | 136 |
| O=C(NCc1nnc2n1CCC2)N1CCc2sccc2C1 | 90.24 |
| CC(C(=O)Nc1ccnn1C(C)C)N1CCN(Cc2ccon2)CC1 (configuration not stated) | 9.174 |
| O=C(Nc1ccncc1)NC1CCN(c2ccccc2OC(F)F)C1 (configuration not stated) | -11.28 |
| CN1N=C(c2nc(Cc3cccc(Br)c3)no2)CCC1=O | -6.645 |
| COc1ccc(S(=O)(=O)NC(=O)C(C)OC)c(OC)c1 (configuration not stated) | 36.91 |
| CN(CCCN1CCOCC1)[C@@H]1c2ccccc2C2(CCNCC2)[C@H]1O | 1.971 |
